Data from the supplement of paper PMC10849652.
The full data set covers some 7,900 targets. This sample favours those with a hit. About 0.6% of all pairs of compound and target were hits.

Legend:
Assay in all cases: log2 fold change, soluble protein after heating vs DMSO (PISA); higher = thermal stabilisation; K562 cells, 10 uM, 30 min; active = over 0.2 and 3.5 SD of the protein, either way, in both replicates (recomputed)
[1] = compound: CN1CCN(CCOc2cc(OC3CCOCC3)c3c(Nc4c(Cl)ccc5c4OCO5)ncnc3c2)CC1 [saracatinib]
Summary of the method: (§1)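 K562 cells at 2×10^6 cells/mL were exposed to 10 μM compound for 30 min, then aliquots were heated for 3 min across 48°C-58°C, pooled, and extracted in PBS containing 0.5% NP-40 at 4°C. The supernatant after 21,000xg for 90 min was taken as soluble protein and measured by TMTpro 16plex LC-MS/MS with channel sums equalised. Thermal stability is reported relative to control samples, with values from duplicates. Fold changes are given on a log2 scale.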

[2] = compound: CN1CCN(c2nc(C3=C(c4c[nH]c5ccccc45)C(=O)NC3=O)c3ccccc3n2)CC1 [sotrastaurin]
Summary of the method: as §1

[3] = compound: CN1CC[C@H](c2c(O)cc(O)c3c(=O)cc(-c4ccccc4Cl)oc23)[C@H](O)C1 [alvocidib]
Summary of the method: as §1

[4] = compound: CN1CCc2c(c3ccccc3n2Cc2ccc(C(=O)NO)cc2)C1 [Tubastatin A]
Summary of the method: as §1

[5] = compound: CNC(=O)C1=CC=CC=C1NC2=NC(=NC=C2Cl)NC3=C(C=C(C=C3)N4CCOCC4)OC
Summary of the method: as §1

[6] = compound: CNC(=O)c1ccc(Nc2ncc(C(F)(F)F)c(NCc3nccnc3N(C)S(C)(=O)=O)n2)cc1 [defactinib]
Summary of the method: as §1

[7] = compound: CNCc1ccc(-c2[nH]c3cc(F)cc4c3c2CCNC4=O)cc1 [rucaparib]
Summary of the method: as §1

[8] = compound: CNc1nc(-c2ccc3c(N)n[nH]c3c2)cc(N2C[C@@H](C(=O)NC3CCCCC3)CC[C@H]2C)n1
Summary of the method: as §1

[9] = compound: COC(=O)N[C@@H](C)CNc1nccc(-c2cn(C(C)C)nc2-c2cc(Cl)cc(NS(C)(=O)=O)c2F)n1 [encorafenib]
Summary of the method: as §1

[10] = compound: COC(=O)[C@H](CCSC)NC(=O)C1=C(C=C(C=C1)NC[C@H](CS)N)C2=CC=CC=C2
Summary of the method: as §1

Measured: log2 fold change

UHRF1BP1 (UniProt Q6BDS2)
inactive: [1] 0.011 | [2] 0.049 | [3] -0.043 | [4] 0.016 | [5] -0.013 | [6] -0.064 | [7] -0.007 | [8] 0.048 | [9] -0.012 | [10] 0.017

WDR43 (UniProt Q15061)
inactive: [1] 0.031 | [2] 0.014 | [3] 0.062 | [4] -0.045 | [5] 0.001 | [6] 0.101 | [7] 0.07 | [8] -0.002 | [9] -0.009 | [10] -0.007

UGGT1 (UniProt Q9NYU2)
inactive: [1] -0.006 | [2] -0.034 | [3] -0.037 | [4] 0.022 | [5] -0.005 | [6] 0.019 | [7] 0.009 | [8] -0.033 | [9] 0.017 | [10] -0.002

WASHC2C, A0A096LPC5
inactive: [1] -0.116 | [2] -0.09 | [3] 0.071 | [4] -0.02 | [5] -0.019 | [6] -0.121 | [7] 0.114 | [8] -0.02 | [9] 0.035 | [10] 0.052

UNC119B (UniProt A6NIH7)
UniProt A6NIH7, sequence (A6NIH7 whole entry, looked up): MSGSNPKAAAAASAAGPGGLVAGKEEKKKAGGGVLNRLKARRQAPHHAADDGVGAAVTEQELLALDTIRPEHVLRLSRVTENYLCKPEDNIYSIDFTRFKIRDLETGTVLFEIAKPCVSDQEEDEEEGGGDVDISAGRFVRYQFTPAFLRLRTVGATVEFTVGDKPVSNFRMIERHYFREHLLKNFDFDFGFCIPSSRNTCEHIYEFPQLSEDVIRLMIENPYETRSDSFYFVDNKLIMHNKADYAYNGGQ
inactive: [1] -0.076 | [2] 0.013 | [3] -0.206 | [4] 0.124 | [5] -0.031 | [6] -0.064 | [7] 0.133 | [8] 0.316 | [9] 0.026 | [10] -0.048

USP24 (UniProt Q9UPU5)
inactive: [1] 0.033 | [2] 0.092 | [3] -0.061 | [4] -0.143 | [5] 0.034 | [6] -0.079 | [7] -0.03 | [8] 0.278 | [9] 0.048 | [10] -0.034

U2AF1 isoform 2 (UniProt Q01081)
inactive: [1] -0.027 | [2] -0.062 | [3] -0.064 | [4] 0.042 | [5] -0.104 | [6] -0.086 | [7] 0.045 | [8] -0.009 | [9] 0.041 | [10] -0.075

UBE3D (UniProt Q7Z6J8)
inactive: [1] 0.027 | [2] -0.007 | [3] -0.059 | [4] -0.043 | [5] -0.058 | [6] -0.003 | [7] 0.161 | [8] -0.064 | [9] 0.005 | [10] -0.108

TOM1 isoform 2 (UniProt O60784)
inactive: [1] 0.033 | [2] -0.132 | [3] 0.001 | [4] 0.132 | [5] -0.025 | [6] -0.087 | [7] -0.024 | [8] -0.043 | [9] 0.009 | [10] 0.089

VPS39 (UniProt Q96JC1)
UniProt Q96JC1, sequence (Q96JC1 whole entry, looked up): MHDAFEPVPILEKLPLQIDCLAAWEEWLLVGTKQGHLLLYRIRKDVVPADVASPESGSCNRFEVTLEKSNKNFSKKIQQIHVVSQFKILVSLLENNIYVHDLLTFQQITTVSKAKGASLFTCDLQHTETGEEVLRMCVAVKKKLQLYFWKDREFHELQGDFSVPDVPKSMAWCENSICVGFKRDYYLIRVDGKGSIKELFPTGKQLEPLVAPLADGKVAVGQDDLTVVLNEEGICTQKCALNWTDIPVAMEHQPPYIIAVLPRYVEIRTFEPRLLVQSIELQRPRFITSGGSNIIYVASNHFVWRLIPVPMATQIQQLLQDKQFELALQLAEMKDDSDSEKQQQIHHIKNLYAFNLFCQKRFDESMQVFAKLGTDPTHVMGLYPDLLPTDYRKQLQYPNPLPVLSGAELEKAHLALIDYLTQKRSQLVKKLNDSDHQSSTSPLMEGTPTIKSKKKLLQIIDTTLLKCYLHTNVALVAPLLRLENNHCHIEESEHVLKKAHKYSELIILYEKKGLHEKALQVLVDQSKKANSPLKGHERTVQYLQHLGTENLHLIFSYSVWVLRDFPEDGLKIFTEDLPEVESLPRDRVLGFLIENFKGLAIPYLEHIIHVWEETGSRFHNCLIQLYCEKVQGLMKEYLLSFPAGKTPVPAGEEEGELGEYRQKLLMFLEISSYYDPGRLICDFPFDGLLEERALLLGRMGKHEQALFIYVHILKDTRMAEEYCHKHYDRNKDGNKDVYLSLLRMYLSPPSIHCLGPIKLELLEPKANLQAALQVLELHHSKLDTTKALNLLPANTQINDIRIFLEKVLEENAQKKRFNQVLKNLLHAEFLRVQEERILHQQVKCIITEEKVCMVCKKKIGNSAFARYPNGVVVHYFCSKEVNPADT
inactive: [1] 0 | [2] -0.097 | [3] -0.035 | [4] 0.033 | [5] -0.015 | [6] -0.068 | [7] 0.039 | [8] 0.005 | [9] -0.006 | [10] -0.03

USP9X (UniProt Q93008)
inactive: [1] -0.006 | [2] -0.073 | [3] -0.056 | [4] -0.014 | [5] -0.022 | [6] -0.03 | [7] 0.032 | [8] -0.003 | [9] 0.082 | [10] -0.009

VPS28 (UniProt Q9UK41)
UniProt Q9UK41, sequence (Q9UK41 whole entry, looked up): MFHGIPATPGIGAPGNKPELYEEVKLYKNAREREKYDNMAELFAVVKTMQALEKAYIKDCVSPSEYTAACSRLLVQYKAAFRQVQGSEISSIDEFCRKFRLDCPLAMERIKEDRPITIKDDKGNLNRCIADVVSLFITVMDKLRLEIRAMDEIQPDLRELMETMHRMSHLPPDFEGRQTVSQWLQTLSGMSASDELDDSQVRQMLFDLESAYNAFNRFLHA
inactive: [1] -0.101 | [2] -0.078 | [3] -0.135 | [4] 0.072 | [5] 0.043 | [6] -0.172 | [7] -0.044 | [8] -0.046 | [9] 0.082 | [10] -0.033

UFM1 (UniProt P61960)
inactive: [1] 0.028 | [2] -0.004 | [3] -0.262 | [4] 0.097 | [5] 0.026 | [6] -0.066 | [7] -0.119 | [8] -0.013 | [9] 0.029 | [10] -0.031

TNPO2 (UniProt O14787)
inactive: [1] 0.066 | [2] -0.055 | [3] -0.188 | [4] 0.03 | [5] 0.013 | [6] -0.188 | [7] -0.051 | [8] 0.054 | [9] 0.133 | [10] -0.079

TPP1 (UniProt O14773)
UniProt O14773, sequence (O14773 whole entry, looked up): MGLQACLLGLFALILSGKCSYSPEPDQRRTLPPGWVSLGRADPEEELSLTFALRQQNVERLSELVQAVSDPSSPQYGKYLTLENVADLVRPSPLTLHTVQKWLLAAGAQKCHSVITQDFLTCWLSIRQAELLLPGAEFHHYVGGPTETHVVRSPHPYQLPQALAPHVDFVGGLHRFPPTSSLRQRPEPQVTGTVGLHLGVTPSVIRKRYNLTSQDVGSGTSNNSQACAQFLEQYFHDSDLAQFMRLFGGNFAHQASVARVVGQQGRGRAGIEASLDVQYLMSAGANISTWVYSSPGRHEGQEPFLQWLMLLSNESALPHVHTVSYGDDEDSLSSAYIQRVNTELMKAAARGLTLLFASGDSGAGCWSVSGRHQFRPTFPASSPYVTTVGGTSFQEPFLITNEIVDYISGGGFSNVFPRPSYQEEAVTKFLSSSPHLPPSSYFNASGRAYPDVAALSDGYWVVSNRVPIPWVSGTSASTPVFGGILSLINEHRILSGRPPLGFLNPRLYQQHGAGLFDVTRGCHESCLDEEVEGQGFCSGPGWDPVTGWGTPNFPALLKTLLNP
inactive: [1] -0.008 | [2] -0.005 | [3] -0.005 | [4] 0.005 | [5] 0.007 | [6] 0.049 | [7] -0.013 | [8] -0.013 | [9] 0.018 | [10] 0.011

UCHL5 (UniProt Q9Y5K5)
UniProt Q9Y5K5, sequence (Q9Y5K5 whole entry, looked up): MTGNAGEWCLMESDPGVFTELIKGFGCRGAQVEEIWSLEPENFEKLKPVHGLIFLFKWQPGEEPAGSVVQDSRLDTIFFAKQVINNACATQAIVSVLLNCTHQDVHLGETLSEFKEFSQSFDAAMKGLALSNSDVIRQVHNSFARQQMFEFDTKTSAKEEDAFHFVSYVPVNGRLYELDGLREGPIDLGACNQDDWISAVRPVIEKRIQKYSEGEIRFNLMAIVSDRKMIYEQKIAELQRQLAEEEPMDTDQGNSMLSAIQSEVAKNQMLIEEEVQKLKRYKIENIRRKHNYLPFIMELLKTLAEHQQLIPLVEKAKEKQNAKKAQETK
inactive: [1] -0.044 | [2] -0.057 | [3] -0.097 | [4] 0.148 | [5] 0.013 | [6] -0.107 | [7] 0.074 | [8] -0.001 | [9] 0.091 | [10] -0.028

U2AF2 (UniProt P26368)
inactive: [1] 0.022 | [2] 0.056 | [3] -0.038 | [4] -0.007 | [5] -0.181 | [6] -0.035 | [7] 0.163 | [8] -0.037 | [9] -0.037 | [10] 0.001

TRAPPC8 (UniProt Q9Y2L5)
inactive: [1] -0.017 | [2] -0.044 | [3] -0.055 | [4] -0.004 | [5] 0.014 | [6] -0.104 | [7] 0.074 | [8] 0.008 | [9] 0.032 | [10] -0.032

VPS11 (UniProt Q9H270)
UniProt Q9H270, sequence (Q9H270 whole entry, looked up): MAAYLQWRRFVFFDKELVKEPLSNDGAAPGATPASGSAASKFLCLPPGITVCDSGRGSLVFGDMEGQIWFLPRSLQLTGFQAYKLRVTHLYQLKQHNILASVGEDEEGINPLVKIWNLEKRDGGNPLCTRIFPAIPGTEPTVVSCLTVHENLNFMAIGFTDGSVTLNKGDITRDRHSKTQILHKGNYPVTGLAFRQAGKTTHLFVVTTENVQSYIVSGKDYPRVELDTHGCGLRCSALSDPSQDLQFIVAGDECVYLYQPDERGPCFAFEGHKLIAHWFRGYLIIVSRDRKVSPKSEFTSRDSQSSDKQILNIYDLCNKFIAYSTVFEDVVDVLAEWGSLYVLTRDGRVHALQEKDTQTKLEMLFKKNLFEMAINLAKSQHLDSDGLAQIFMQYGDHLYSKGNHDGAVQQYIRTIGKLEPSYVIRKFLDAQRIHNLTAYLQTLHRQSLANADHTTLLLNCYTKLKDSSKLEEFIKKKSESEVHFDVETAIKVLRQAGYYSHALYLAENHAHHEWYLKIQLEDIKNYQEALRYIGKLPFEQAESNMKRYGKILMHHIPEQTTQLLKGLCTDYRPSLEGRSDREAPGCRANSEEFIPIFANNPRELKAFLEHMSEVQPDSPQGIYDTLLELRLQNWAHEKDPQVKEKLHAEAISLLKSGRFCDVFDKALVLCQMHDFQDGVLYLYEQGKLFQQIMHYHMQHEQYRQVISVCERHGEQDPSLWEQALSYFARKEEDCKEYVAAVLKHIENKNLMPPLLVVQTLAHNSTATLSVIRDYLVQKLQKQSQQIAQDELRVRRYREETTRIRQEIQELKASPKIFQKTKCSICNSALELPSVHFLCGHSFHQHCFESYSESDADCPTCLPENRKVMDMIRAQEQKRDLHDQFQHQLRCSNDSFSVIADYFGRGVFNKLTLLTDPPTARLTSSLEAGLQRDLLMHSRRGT
inactive: [1] -0.003 | [2] -0.08 | [3] -0.061 | [4] 0.004 | [5] -0.018 | [6] -0.066 | [7] 0.082 | [8] -0.021 | [9] 0.023 | [10] -0.01

TNFRSF8 (UniProt P28908)
inactive: [1] 0.037 | [2] 0.092 | [3] -0.013 | [4] 0.031 | [5] -0.013 | [6] -0.034 | [7] 0.012 | [8] 0.04 | [9] -0.046 | [10] -0.02

TRAPPC6B (UniProt Q86SZ2)
UniProt Q86SZ2, sequence (Q86SZ2 whole entry, looked up): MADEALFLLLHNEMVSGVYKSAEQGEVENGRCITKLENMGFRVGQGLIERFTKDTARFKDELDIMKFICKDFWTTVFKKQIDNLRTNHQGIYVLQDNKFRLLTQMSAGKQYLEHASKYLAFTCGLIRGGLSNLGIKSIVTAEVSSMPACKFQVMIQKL
inactive: [1] 0.035 | [2] -0.068 | [3] -0.055 | [4] 0.031 | [5] -0.034 | [6] -0.046 | [7] 0.012 | [8] 0.008 | [9] -0.02 | [10] 0.022

UBE2Q1 (UniProt Q7Z7E8)
inactive: [1] -0.023 | [2] -0.001 | [3] -0.069 | [4] 0.027 | [5] 0.05 | [6] -0.143 | [7] -0.008 | [8] 0.048 | [9] 0.04 | [10] -0.017

UBLCP1 (UniProt Q8WVY7)
inactive: [1] 0.036 | [2] -0.032 | [3] 0.024 | [4] 0.147 | [5] 0.027 | [6] -0.016 | [7] -0.068 | [8] -0.038 | [9] 0.088 | [10] -0.034

VPS53 isoform 4 (UniProt Q5VIR6)
UniProt Q5VIR6, sequence (Q5VIR6 whole entry, looked up): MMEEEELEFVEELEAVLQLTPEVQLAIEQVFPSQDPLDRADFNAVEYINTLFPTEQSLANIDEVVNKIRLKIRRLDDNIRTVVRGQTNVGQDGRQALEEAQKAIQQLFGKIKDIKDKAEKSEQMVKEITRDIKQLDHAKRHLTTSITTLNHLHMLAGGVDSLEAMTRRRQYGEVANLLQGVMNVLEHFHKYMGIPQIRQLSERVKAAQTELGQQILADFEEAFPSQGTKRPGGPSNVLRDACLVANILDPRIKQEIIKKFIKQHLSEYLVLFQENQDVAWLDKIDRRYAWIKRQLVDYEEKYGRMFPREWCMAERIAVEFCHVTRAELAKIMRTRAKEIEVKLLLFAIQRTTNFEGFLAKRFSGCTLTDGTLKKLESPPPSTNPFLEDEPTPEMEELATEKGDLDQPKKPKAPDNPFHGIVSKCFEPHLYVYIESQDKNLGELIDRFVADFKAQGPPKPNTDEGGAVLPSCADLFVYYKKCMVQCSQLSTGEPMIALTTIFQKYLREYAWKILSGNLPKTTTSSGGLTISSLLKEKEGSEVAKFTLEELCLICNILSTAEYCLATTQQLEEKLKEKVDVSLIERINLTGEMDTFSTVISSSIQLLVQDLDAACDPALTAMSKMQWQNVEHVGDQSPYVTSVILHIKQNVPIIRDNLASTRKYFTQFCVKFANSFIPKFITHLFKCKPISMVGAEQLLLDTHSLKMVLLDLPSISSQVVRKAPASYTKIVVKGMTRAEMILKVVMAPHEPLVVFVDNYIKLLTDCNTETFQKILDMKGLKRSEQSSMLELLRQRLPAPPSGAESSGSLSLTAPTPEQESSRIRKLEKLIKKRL
inactive: [1] 0.029 | [2] -0.102 | [3] -0.146 | [4] 0.017 | [5] -0.009 | [6] -0.056 | [7] 0.061 | [8] -0.028 | [9] 0.06 | [10] -0.001

ULBP1 (UniProt Q9BZM6)
inactive: [1] -0.027 | [2] -0.175 | [3] 0.005 | [4] 0.016 | [5] -0.096 | [6] 0.064 | [8] 0.07 | [10] 0.048

WASHC3 (UniProt Q9Y3C0)
UniProt Q9Y3C0, sequence (Q9Y3C0 whole entry, looked up): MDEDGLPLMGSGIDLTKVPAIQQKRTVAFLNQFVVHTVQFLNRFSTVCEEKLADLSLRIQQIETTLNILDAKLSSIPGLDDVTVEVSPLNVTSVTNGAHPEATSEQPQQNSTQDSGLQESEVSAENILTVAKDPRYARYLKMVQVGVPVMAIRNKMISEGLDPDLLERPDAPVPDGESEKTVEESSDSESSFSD
inactive: [1] 0.055 | [2] 0.026 | [3] 0.077 | [4] 0.054 | [5] 0.004 | [6] -0.02 | [7] -0.022 | [8] -0.02 | [9] -0.005 | [10] 0.008

TMEM9 (UniProt Q9P0T7)
UniProt Q9P0T7, sequence (Q9P0T7 whole entry, looked up): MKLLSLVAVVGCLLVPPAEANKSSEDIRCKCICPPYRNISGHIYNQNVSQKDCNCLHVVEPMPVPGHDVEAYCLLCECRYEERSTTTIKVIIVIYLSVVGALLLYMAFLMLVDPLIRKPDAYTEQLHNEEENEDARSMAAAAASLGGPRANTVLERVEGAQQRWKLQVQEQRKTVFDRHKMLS
inactive: [1] 0.051 | [2] -0.025 | [3] -0.068 | [4] 0.016 | [5] 0.004 | [6] -0.014 | [7] 0.003 | [8] 0.033 | [9] 0.033 | [10] 0.004

TTC4 (UniProt O95801)
UniProt O95801, sequence (O95801 whole entry, looked up): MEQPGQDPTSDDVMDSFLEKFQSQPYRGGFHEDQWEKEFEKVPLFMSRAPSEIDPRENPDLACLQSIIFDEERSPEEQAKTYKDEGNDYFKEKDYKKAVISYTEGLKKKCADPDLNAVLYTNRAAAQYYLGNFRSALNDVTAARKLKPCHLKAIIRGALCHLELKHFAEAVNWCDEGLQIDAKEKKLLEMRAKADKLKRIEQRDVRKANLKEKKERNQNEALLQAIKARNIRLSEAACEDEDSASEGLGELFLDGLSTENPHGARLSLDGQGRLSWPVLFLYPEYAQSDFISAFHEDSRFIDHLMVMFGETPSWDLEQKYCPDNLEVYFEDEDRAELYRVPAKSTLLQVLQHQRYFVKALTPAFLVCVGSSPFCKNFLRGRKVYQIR
inactive: [1] -0.09 | [2] -0.11 | [3] -0.146 | [4] 0.055 | [5] 0.078 | [6] -0.169 | [7] 0.04 | [8] 0.051 | [9] 0.049 | [10] -0.055

WASHC5 (UniProt Q12768)
inactive: [1] 0.007 | [2] -0.02 | [3] -0.042 | [4] 0.047 | [5] 0.062 | [6] -0.032 | [7] 0.045 | [8] -0.009 | [9] 0.033 | [10] -0.033

VDAC1 (UniProt P21796)
inactive: [1] 0.074 | [2] 0.035 | [3] 0.016 | [4] -0.014 | [5] 0.011 | [6] 0.005 | [7] -0.022 | [8] -0.026 | [9] -0.03 | [10] 0.014
